Results as given in PubChem BioAssay (NCI).
The panel holds about 79,000 compounds, 15% with a hit somewhere; the sample as a whole holds those more often. A number with no mark means an inactive call. Activity calls are given as the source filed them. No stated cut-off is given here; in the data, active means growth inhibition above about 70%; inactive means the rest.

Assay: NCI Yeast Anticancer Drug Screen. Data for the rad50 strain (AID 155);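 further: 0% = growth of vehicle-only cultures of the same strain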
Conditions: S. cerevisiae rad50 strain growth inhibition; at 50.0 µM; active compounds read high
Outline: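 Genetically altered yeast (DNA repair pathway); compound treatment; growth inhibition vs vehicle ctrl.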

Row | Compound | growth inhibition
1 | CC(=O)OCC1OC(n2nc(C#N)c(C#N)n2)C(OC(C)=O)C1OC(C)=O (stereo not drawn) | 37.9%
2 | COc1ccc(OC)c(C(=O)C=C(C(F)(F)F)C(F)(F)F)c1 | -7.65%
3 | COc1ccc(S(=O)(=O)O)cc1NS(=O)(=O)c1ccc(C)cc1 | -1.05%
4 | COc1ccc2c3ccc4c(c3n(C)c2c1)C(=O)c1ccccc1C4=O | -38.3%
5 | Cc1cc(Cl)cc(CN(C)Cn2c(=O)cc[nH]c2=O)c1O | 6.45%
6 | Cc1nc2sccn2c1C(=O)NC(=O)Nc1ccc(Cl)cc1 | 0.35%
7 | N#CC(N)(C(=O)CCC(=O)Nc1cccc(Cl)c1)c1ccc(Cl)cc1 (stereo not drawn) | 1.7%
8 | COC(=O)c1nc(N)nc(C(=O)OC)c1C(=O)c1ccco1 | 3.95%
9 | CCOC(=O)/C(N=O)=C(/C)O | 13.8%
10 | COC(=O)c1nc2nnc(N)n2c(-c2ccc(Cl)cc2)c1C | -6.3%
11 | Clc1ccc(Nc2ncnc3oc(-c4ccccc4)c(-c4ccccc4)c23)cc1 | 6.7%
12 | Cc1cccc(NC(=O)/C(=N\NC(C)(C)C)C2NC(=S)NC2=O)c1C (stereo not drawn) | -2.25%
13 | CC1(C)CC(=O)C2(C)C(C1O)C2C1C2C(O)C(C)(C)CC(=O)C21C (stereo not drawn) | -11.2%
14 | N[C@@H](CCC(=O)NC(Cc1ccccc1)C(=O)NCP(=O)(O)O)C(=O)O (stereo partly drawn) | -60.9%
15 | NC1=NC=NCN1c1ccc(N)cc1 | 1.65%
16 | COC(=O)C1=CC(O)CCC1c1ccc(OC)cc1 (stereo not drawn) | -6.2%
17 | Nc1nc(Sc2ccc([N+](=O)[O-])c3nonc23)c2[nH]cnc2n1 | 17.1%
18 | COC(=N)CC(=O)C(C)(C)C | -6.4%
19 | Cc1ncc([N+](=O)[O-])n1CCNC(=O)CCn1ccnc1[N+](=O)[O-] | 10.2%
20 | C/C=C(/C)C(=O)O[C@H]1C[C@@H]2[C@@H](O)c3occ(C)c3C[C@]2(C)[C@@H](C)C1 | 91% (active)
21 | CN1C/C(=C\c2ccc(C(=O)O)cc2)C(=O)/C(=C/c2ccc(C(=O)O)cc2)C1 | 33.3%
22 | CCCCSCc1nc2nc(Cl)c(Cl)nc2[nH]1 | -18.1%
23 | CC(C)(C)NNC(=O)/C(=C/c1ccc(Oc2ccc(Cl)c(Cl)c2)cc1)NC(=O)c1ccccc1 | 7.45%
